# Beta cell apopt – inhibitors of cytokine-induced beta cell apoptosis, primary screen, luminescence | hit rate 0.8% among 300,000 | protection from apoptosis, % (test concentration not listed) | INS-1E cytokine-induced death, ATP luminescence, 48 h; percent of positive-control rescue, neutral wells zero | AID 435005, 2010;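 active means Every replicate reaches about 75%, or at least half do and their mean reaches it too, limit read from the data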;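 further: 0% = cytokine-treated negative control wells and 100% = positive control rescue; higher means more ATP so stronger rescue from cytokine killing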
# Mdm2-MdmX inh – inhibitors of human Mdm2-MdmX association, primary screen, cell-based, luminescence, split luciferase, SaOS-2, uHTS; Protein Mdm4 (Homo sapiens) + E3 ubiquitin-protein ligase Mdm2 (Homo sapiens), …; SaOS-2 split-luciferase Mdm2/MdmX complementation; inhibition, % at 8 µM; hit rate 3% among 330,000;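 active means inhibition of at least 50% at 8 µM in the primary screen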
# Jurkat NFkB inh – inhibitors of induced NF-kB luciferase reporter, primary screen, TCR NF-kB activation inhibitor project, cell-based, luminescence, uHTS | Jurkat, PMA/ionomycin-induced NF-kB luciferase reporter | inhibition, % at 4 µM | hit rate 0.53% among 330,000; in the data active means inhibition above about 50%
# 697 NFkB inh – inhibitors of PMA/ionomycin-induced NF-kB reporter, 697 cells, primary screen, B-cell NF-kB inhibitor project, cell-based, luminescence, uHTS | 697 B-cell NF-kB luciferase reporter, 16 h | inhibition, % at 4 µM | hit rate 0.33% among 330,000; in the data active means inhibition above about 35%
# Gli-Sufu antag – Gli-Sufu pathway antagonists, primary screen, luciferase luminescence, Sufu-KO-LIGHT cells, uHTS; AID 588413, 2011; inhibition, % at 5 µM; Sufu-KO-LIGHT fibroblasts, Gli luciferase reporter luminescence; hit rate 0.74% among 340,000;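 active means inhibition above about 55%, limit read from the data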;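 further: 0% = DMSO-treated cells and 100% = wells with medium but no cells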
# Mdm2-MdmX conf – Mdm2-MdmX complex disruptors, retested hits, confirmation, luminescence, single concentration; AID 489028, 2010; shares compounds with Mdm2-MdmX inh; hit rate 55% among 10,000; Mdm2-MdmX binding, luminescent assay; inhibition, % at 8 µM; in the data active means inhibition above about 40%
# FLuc counter – full-length luciferase signal inhibition, confirmation, counter-screen for Mdm2/MdmX interaction inhibitor project, cell-based, single concentration, SaOS-2 | AID 504607, 2011 | shares compounds with Mdm2-MdmX inh | SaOS-2 full-length luciferase counterscreen, luminescence | hit rate 77% among 6,200 | inhibition, % at 8 µM;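 active means mean inhibition at 8 µM reaching about 37%, which flags the compound as non-specific, limit read from the data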;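 further: p53-null SaOS-2 cells with luciferase driven by a doxycycline-inducible promoter; compound on cells about two nights before reading with doxycycline added after day one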
# * marks the source's active call; other numbers are inactive results; x = no result shown. This is a sample that favours compounds with a hit; in the whole collection about 4% have one here.
SMILES,Beta cell apopt,Mdm2-MdmX inh,Jurkat NFkB inh,697 NFkB inh,Gli-Sufu antag,Mdm2-MdmX conf,FLuc counter
Cc1cc(=O)n2nc(N3CCCC(C(=O)Nc4ccc(C)c(C)c4)C3)sc2n1 (centres undefined),7,0,9,-5,4,x,x
C=CC[C@]12CC=CC(=O)[C@@]1(O)O[C@H](c1ccc(OC)c(OC)c1)[C@H]2C,-6,50*,20,-47,1,30,x
CC(C)N1CCC2(CC1)N=C(c1ccc3c(c1)OCO3)CC(c1cc(Cl)ccc1O)N2 (centres undefined),9,70*,4,-26,3,27,x
CC(C)N1CCc2c(sc(NC(=O)c3nc4ccccc4s3)c2C(N)=O)C1,4,14,-15,11,7,x,x
CCN(CC)C(=O)CN1C(=O)/C(=C/c2ccccc2)SC1=S,-60,63*,3,8,0,45*,28
CCn1nc(C)cc1-c1nnc(Sc2ncc([N+](=O)[O-])s2)n1C,x,96*,28,11,12,97*,51*
Cc1cc(Cl)n2nc(C)c(-c3ccc(Cl)cc3)c2n1,-1,91*,1,18,-2,52*,15
CCOC(=O)C1(Cc2ccc(OC)cc2)CCN(S(C)(=O)=O)CC1,-7,-16,-8,-19,-9,x,x
CCOc1cc(C=C(C(=O)OC)C(=O)OC)ccc1OCc1ccc([N+](=O)[O-])cc1,56,96*,2,26,-42,75*,44*
COc1cccc(C(=O)NNC2=C(C(=O)C(F)(F)F)CCC2)c1,1,23,0,16,-9,x,x
COc1ccc(S(=O)(=O)N2CCN(C(=O)c3ccc([N+](=O)[O-])o3)CC2)cc1,x,15,22,9,-34,x,x
CCOc1ccccc1NC(=O)NNC(=O)c1ccc2ccccc2c1,2,60*,4,-10,11,50*,83*
O=C(COC(=O)c1ccc(O)cc1O)Nc1nnc(-c2ccccc2)o1,0,-16,2,17,-6,x,x
O=C(C[C@H]1C/C=C\C[C@H](NC(=O)OCC2c3ccccc3-c3ccccc32)C(=O)O[C@@H](c2ccccc2)CNC1=O)NCCO,4,20,-12,-8,27,x,x
Cc1ccc(C(C)C)c(OCC(=O)NNCC(=O)Nc2cccc(F)c2)c1,0,28,-6,5,-4,x,x
COc1ccc(C2c3c(ncn(CCCN4CCOCC4)c3=N)Oc3ccc4ccccc4c32)cc1OC (centres undefined),-2,86*,1,4,5,51*,67*
COc1cccc(CN2CCC(N(CCc3ccccc3)Cc3ccccc3)CC2)c1OC,113*,61*,1,-29,18,28,x
Nc1c(N=Nc2cccc(Cl)c2)c(=O)[nH]n1-c1ccccc1,1,56*,4,-2,6,-51,x
COc1ccc(Cl)cc1C(Nc1cccnc1)c1ccc2cccnc2c1O (centres undefined),x,67*,6,-58,0,63*,44*
COc1ccc(CNCc2cc(OC)ccc2OC)cc1,4,18,2,-2,20,x,x
O=C(N/C(=C\c1ccc(Br)cc1)C(=O)N1CCCC1)c1ccccc1F,-4,-4,-5,17,4,x,x
CCOc1ccccc1NC(=O)COC(=O)/C=C/c1cccs1,-9,-5,-23,-33,1,x,x
COc1cc(Cl)c(NS(=O)(=O)c2cc3[nH]c(=O)c(=O)[nH]c3cc2C)c(OC)c1,3,24,-6,-8,-5,x,x
Cc1ccn2c(NC3CCCC3)c(-c3ccccn3)nc2c1,16,74*,-18,-49,12,43*,43*

# Compound activity deposited in PubChem BioAssay by several laboratories.
